Experimental data published in PubChem BioAssay (NCI).
Compounds without any hit were thinned out: in the full panel of roughly 83,000, 20% have a hit.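 How to read the values: 0–100, growth inhibition (40 = 60% inhibited); 0, no net growth; -100 to 0, cell death (-40 = 40% of starting cells died; -100 = all dead).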 Unmarked numbers belong to inactive results. Calls of active or inactive are those of the source. The calls were made as follows: active = growth percent below 10; inactive = the rest.

Legend:
Test in all cases: NCI-60 one-dose screen, 48 h (100 = growth as untreated, 0 = no growth, -100 = all killed)
Details in all cases: 10 µM unless noted
SK-MEL-2 melanoma = system: SK-MEL-2 melanoma
EKVX NSCLC = system: EKVX NSCLC
SN12C renal = system: SN12C renal
UO-31 renal = system: UO-31 renal
TK-10 renal = system: TK-10 renal
ACHN renal = system: ACHN renal
CAKI-1 renal = system: CAKI-1 renal
A498 renal = system: A498 renal
MOLT-4 leukemia = system: MOLT-4 leukemia
SR leukemia = system: SR leukemia
RPMI-8226 leukemia = system: RPMI-8226 leukemia
OVCAR-8 ovarian = system: OVCAR-8 ovarian
OVCAR-5 ovarian = system: OVCAR-5 ovarian
OVCAR-4 ovarian = system: OVCAR-4 ovarian
SK-OV-3 ovarian = system: SK-OV-3 ovarian
IGROV1 ovarian = system: IGROV1 ovarian
OVCAR-3 ovarian = system: OVCAR-3 ovarian
HS 578T breast = system: HS 578T breast
NCI/ADR-RES ovarian = system: NCI/ADR-RES ovarian
CCRF-CEM leukemia = system: CCRF-CEM leukemia

Structure (SMILES) | growth (SK-MEL-2 melanoma) [%] | growth (EKVX NSCLC) [%] | growth (SN12C renal) [%] | growth (UO-31 renal) | growth (TK-10 renal) [%] | growth (ACHN renal) | growth (CAKI-1 renal) [%] | growth (A498 renal) | growth (MOLT-4 leukemia) | growth (SR leukemia) | growth (RPMI-8226 leukemia) | growth (OVCAR-8 ovarian) | growth (OVCAR-5 ovarian) [%] | growth (OVCAR-4 ovarian) [%] | growth (SK-OV-3 ovarian) | growth (IGROV1 ovarian) | growth (OVCAR-3 ovarian) | growth (HS 578T breast) | growth (NCI/ADR-RES ovarian) | growth (CCRF-CEM leukemia)
COc1ccc(-c2cn(-c3ccc(Cl)cc3)c(SCC(=O)c3ccc([N+](=O)[O-])cc3)n2)cc1 | 73.6 | 95 | 78.3 | 82.5% | 55.9 | 81.5% | 76.1 | 85.2% | 83.5% | 90.1% | 97.2% | 51.8% | 90.5 | 38.7 | 85.2% | 83% | 106% | 41% | 79.5% | –
C#CC#CC#CC#CC#CC#CC#CC#CCC1OCC(COC(=O)O[C@@H](C(=O)O[C@H]2C[C@@]3(O)[C@@H](OC(=O)c4ccccc4)[C@@H]4[C@]5(OC(C)=O)CO[C@@H]5C[C@H](O)[C@@]4(C)C(=O)[C@H](OC(C)=O)C(=C2C)C3(C)C)[C@@H](NC(=O)c2ccccc2)c2ccccc2)O1 (stereo partly drawn) | 30.9 | 45.5 | 21.4 | 81.7% | 48 | 45.4% | 49.6 | -8.03% (active) | 20.7% | 12.4% | 7.03% (active) | 14.8% | 18.8 | 59.5 | 41.9% | 22.2% | 4.93% (active) | -4.44% (active) | 93.5% | –
COc1cc(C2C3=C(COC3=O)N(CCO)c3cc4c(cc32)OCCO4)cc(OC)c1OC (stereo not drawn) | 58.5 | 45.7 | 23.8 | 54.3% | 60.3 | 20.7% | 41.3 | -28.8% (active) | 8.21% (active) | 1.09% (active) | 21.9% | 6.75% (active) | 41.5 | 24.9 | 5.64% (active) | 4.17% (active) | -55.6% (active) | -4.92% (active) | 48.2% | –
Cc1ccc(C)c2c1C(O)(C#Cc1ccccc1)c1ccccc1C2(O)C#Cc1ccccc1 (stereo not drawn) | 15.9 | 38.5 | 71.5 | 19.6% | 58.8 | 49.7% | 71.9 | 69.2% | 19.5% | 123% | – | 59.3% | 81.3 | 47.7 | 75% | -12.5% (active) | 63.3% | 72.5% | 71.1% | 27.5%
CCOC(=O)c1c(NC(=O)c2ccc(OC)cc2)sc2c(CN(C)C)c(O)ccc12 | 105 | 95.9 | 77.5 | 88.8% | 94.4 | 6.26% (active) | 72.3 | 68.9% | 61.2% | -21.5% (active) | 15.8% | 84.2% | 90.6 | 85.2 | 99.6% | 90.7% | 106% | 88.9% | 84.5% | –
COc1ccc2c(c1)c(-c1nc(-c3cn(C)c4ncccc34)cs1)cn2CCO | 93 | 67.5 | 86.1 | 67.7% | 83 | 72.1% | 88.7 | – | 58.2% | 58.2% | 50.5% | 73% | 76 | 45.5 | 89.8% | 85.2% | 99.1% | 80.9% | 90% | 43.3%
CSCCC(NC(=O)c1ccccc1)C(=O)N/N=C1\S/C(=C/c2ccc(Cl)cc2)C(=O)N1C (stereo not drawn) | 97.4 | 92.7 | 97.3 | 90.6% | 105 | 76.5% | 117 | – | 66.8% | 38.2% | 49.9% | 71.1% | 94.5 | 88.8 | 84.5% | 95.7% | 108% | 80.5% | 96.7% | 4.24% (active)
Oc1c(CN2CCCC2)cc(COCc2ccccc2)c2cccnc12 | 19.2 | 31.7 | 27.9 | -1.58% (active) | 10.7 | 6.14% (active) | 10.5 | 19.3% | 9.79% (active) | 12.4% | 16.7% | – | 43.1 | 14.3 | -4.92% (active) | 16.4% | 18.1% | 64.5% | -7.48% (active) | –
COc1cc(C#Cc2ccc(=O)oc2C#Cc2ccccc2)cc(OC)c1OC | 104 | 115 | 16 | 76.6% | 134 | 89.3% | 96.3 | – | 33.4% | 3.75% (active) | 49.2% | 89.4% | 75.8 | 96.9 | 101% | 67.4% | 29.9% | 84.8% | 89.7% | 3.76% (active)
CC(C)C[C@@H](C(=O)N[C@H](C(=O)OC1CCCC1)c1ccccc1)[C@H](O)C(=O)NO | 33.2 | 67.5 | 86.5 | 50.8% | 70.4 | 85.9% | 76.2 | – | 63.4% | 51.1% | 29% | 52.7% | 59.8 | 53 | 67.5% | 73.4% | 43.4% | 74.6% | 101% | 67.8%
CC1=CCC[C@@H]2C1(C)CC[C@H](C)[C@@]2(C)CC1=CC(=O)C(SC(C)(C)C)=CC1=O (stereo partly drawn) | 97.3 | 70.7 | 86.8 | 66.2% | 98.8 | 77.5% | 78.4 | 88.6% | 36% | 74% | 64.7% | – | 68 | 88.5 | 106% | 99.4% | 84.9% | 85% | 84.8% | –
COCCCOc1cc(C[C@@H](C[C@H](N)[C@@H](O)C[C@H](C(=O)NCC(C)(C)C(N)=O)C(C)C)C(C)C)ccc1OC | 104 | 92.6 | 104 | 84.4% | 109 | 101% | 89.2 | – | 103% | 103% | 111% | 105% | 110 | 101 | 113% | 111% | 116% | 71.3% | 103% | 110%
C=CC1(C)C(O[Si](C)(C)C(C)(C)C)CC2C3OC(=O)NC31c1cccc3c1[C@H](C(=O)N3C)C2(C)C (stereo partly drawn) | 66.9 | 44.2 | 50.2 | 49.5% | 71.3 | 59.6% | 53.3 | – | 26% | 24.4% | 7.41% (active) | 55.1% | 75.8 | 55.1 | 86.6% | 80.9% | 52.7% | 79.2% | 60.5% | 47.1%
COc1ccc(C(c2cc(OC)c(OC)c(OC)c2)N2CCN(Cc3ccccc3)CC2)cc1 (stereo not drawn) | 27.4 | 82.7 | 88.4 | 68.8% | 84.8 | 92.8% | 66.7 | – | 53.5% | 16.1% | 84.1% | – | 84.7 | 97 | 66.2% | 63% | 69% | 59.1% | 61.6% | 68.8%
